# FMDV antiviral = foot and mouth disease virus antiviral activity | FMDV antiviral cell-based qHTS | Potency, µM (titrated, usually from 57.9 µM), usual class: inhibitors | 410,000 tested, 1.2% active; calls by dose curve; tested in HEK293T cells; note: read-out not given here; nearly all actives have a fitted effect of over 45% in size
# VACV Venus inh = vaccinia inhibition (Venus reporter) | AID 720580 | 330,000 tested, 0.46% active | Potency, µM (top dose mostly 36.5 µM), actives largely listed as inhibitors | Vaccinia virus Venus reporter expression, fluorescence; calls by dose curve; tested in A549 cells; note: nearly all actives have a fitted effect of over 30% in size
# HCV inhibitor = blocks hepatitis C virus; Huh7.5.1 HCVcc-Cre infection, luciferase reporter, 44 h; Potency, µM (highest dose often 41.8 µM), most hits filed as inhibitors; 340,000 tested, 3.4% active; active = well fitted inhibition curve with a large enough effect; inconclusive = small, poorly fitted or top-dose-only effect, or another doubt; inactive = no such curve, though single readings can be large or run the other way
#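 Seed cells (1,000/well) for 4 h; treat with compound and infect with HCVcc-Cre, moi about 0.5. Incubate 44 h, then detect luciferase activity.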
# HCMV antiviral = human cytomegalovirus inhibition. 410,000 tested, 4.5% active. HFF cells, HCMV-luciferase reporter, 72 h; active compounds read low. activity change, negative = inhibition, % at 57.5 µM; in the data active = activity change below about -60%; inconclusive = no clear call, values can overlap the other calls; inactive = above about -39%
#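 Human foreskin fibroblasts infected with luciferase-reporter HCMV at MOI 1 PFU/cell, compounds at two doses. Luciferase measured 72 h post infection; normalized to buffer-only basal and Salinomycin (10uM) controls.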
# Vaccinia mCherry = inhibitors of vaccinia virus infection (mCherry reporter signal). Potency, µM (titrated, usually from 36.5 µM), most hits filed as inhibitors. AID 720579. Vaccinia virus mCherry reporter infection, fluorescence. 310,000 tested, 0.63% active; calls by dose curve; tested in A549 cells; note: nearly all actives have a fitted effect of over 35% in size
# Numbers stand for hits; 0 = inactive; ? = inconclusive; - = not tested or not shown; [ ] = dose if it differs, or a comment. Most compounds without a hit are left out; they make up all but 7.3% or so of the library.
SMILES,FMDV antiviral,VACV Venus inh,HCV inhibitor,HCMV antiviral,Vaccinia mCherry
CCOC(=O)c1cnc(SCC(=O)Nc2cc(OC)ccc2OC)nc1N,14µM,?,6.3µM,0,0
CCC(=O)C1=C(c2ccc(F)cc2)N(C(=O)CC)n2c(nnc2C2CCCCC2)S1,0,?,-,0,?
Cc1ccc(C#N)c(SCc2ccccc2[N+](=O)[O-])n1,0,0,0,?,0
Cc1sc2ncnc(NCCc3ccc(S(N)(=O)=O)cc3)c2c1C,11µM,?,1µM,-76,0[1.46 µM]
CC1CCCCN1CCNC(=O)c1ccc2c(=O)n(CCc3ccccc3)c(=O)[nH]c2c1 (centres undefined),0,0,11µM,0,0
CCOc1ccc(NC(=O)CN2C(=O)C(C)SC(C)C2=O)cc1 (centres undefined),0,0,0,-64.6,0
Cn1nc(C(C)(C)C)cc1C(=O)N1CCCCC1c1cc(C(=O)Nc2ccc(F)c(Cl)c2)no1 (centres undefined),25µM,?,-,?,0
O=C(O)CSCC(=O)N1CCN(c2ncnc3scc(-c4ccccc4)c23)CC1,0,-,0,0,-
Cc1ccc(SCC(=O)N2CCN(c3ccccn3)CC2)cc1,0,0,0,0,0
CCN(CC)S(=O)(=O)c1ccc2c(c1)nc(CCC(=O)Nc1ccc3c(c1)OCO3)n2C,0,0,0,?,0
CC1(C)C(=S)N(Cc2ccccc2)c2ccccc21,0,-,0,0,-
CCOC(=O)[C@]12Cc3cc(OC)ccc3[C@H]1N(C1CCCCC1)C(=O)c1ccccc12,8.9µM,?,-,-101,?
O=C(NC1CCCCCC1)c1ccc(CS(=O)(=O)Cc2ccccc2F)o1,0,-,0,?,-
CC1(C(=O)NS(=O)(=O)C2CC2)CCCN(C(=O)c2cccc(Cl)c2)C1 (centres undefined),0,0,-,0,0
CCCn1c(=O)c2sccc2n2c(CCCC(=O)Nc3ccc(Oc4ccccc4)cc3)nnc12,0,0,-,-60.9,0
O=C(CC1CC1)N1CC(=O)N2[C@@H](CO)[C@@H](c3ccc(Br)cc3)[C@@H]2C1,-,-,-,0,-
COCCN1CCN(C(=O)c2cc(COc3cc(C)ccc3C)on2)CC1,0,-,0,-,-
COc1ccc(C(=O)/C=C/c2cn(CN3CCN(C)CC3)c3ccccc23)cc1,0,-,8.91µM,-,-
Cc1cc2oc(=O)cc(C)c2cc1NC(=O)CCC(=O)O,-,0,0,0,0
CCCN(CCC)C1=CC(=[N+]2CCCC2)CC(C)(C)C1,?,0,?,-101,0
Cc1ccn(-c2ccc([N+](=O)[O-])cc2)n1,0,-,0,-88,-
CCOc1ccc(NC(=O)NCCN2CCN(c3cccc(C)c3C)CC2)cc1,?,0,?,0,0
COc1cccc(CCNC(=O)c2cc(COc3ccc(C)c(C)c3)on2)c1OC,0,0,-,0,0
COc1cc(NC(C)CCCNC(C)C)c2ncccc2c1OC (centres undefined),0,0,?,-82,0
COc1ccc(OC)c(S(=O)(=O)Nc2ccc3oc(C)c(C(C)=O)c3c2)c1,0,0,0,0,0
SMILES,FMDV antiviral,VACV Venus inh,HCV inhibitor,HCMV antiviral,Vaccinia mCherry
COc1ccc(NC(=O)c2oc3ccc(S(=O)(=O)N(C)C4CCCCC4)cc3c2C)cc1Cl,0,0,-,-77,0
C=C(C)CNC(=S)NNC(=O)CCn1c2ccc(Cl)cc2c2cc(Cl)ccc21,0,?,0,-82.5,0
CC/C(=N\NC(=O)c1nnn(-c2nonc2N)c1-c1cccc(OC)c1)c1ccc(C)cc1,0,0[7.34 µM],0,0,0[7.34 µM]
Cc1ccc(C(=O)Nc2nc(C(N)Cc3ccc(C(F)(F)F)cc3)cs2)cc1 (centres undefined),0,0,-,0,0
O=C(COC(=O)C1=COCCO1)NCc1ccc(Cl)cc1Cl,0,0,-,-61,0
COC(=O)C1=C(C)N(Cc2cccnc2)C(=O)/C1=C\c1sccc1C,0,0,11µM,0,?
CC(C)(C)C(=O)C(Oc1ccc(Cl)cc1)n1cncn1 (centres undefined),0,0,0,0,0
Cc1cccc2c1NC(=O)C21N2CCCC2C(C(=O)c2ccc3ccccc3c2)C12C(=O)Nc1ccccc12 (centres undefined),0,-,?,-,-
COc1cccc(C(=O)NNC2OC(CO)C(O)C2O)c1 (centres undefined),0,0,0,0,0
CCCN(CCC)S(=O)(=O)c1ccc(C(=O)Nc2cccc(-c3nc4ccccc4[nH]3)c2)cc1,?,0,-,-88.2,0
Cc1cc(-c2ccc(Br)s2)nc(-n2cccc2)n1,0,0,11µM,0,0
Cc1c(NC(=S)N/N=C/C=C/c2ccc([N+](=O)[O-])cc2)c(=O)n(-c2ccccc2)n1C,?,0,0,-103,0
COc1ccc(Cl)cc1NC(=O)C1CCCN(c2ncnc3onc(C)c23)C1 (centres undefined),?,0,-,-76.7,0
Cc1nnc(SCC(=O)NCc2ccc(N(C)C)cc2)c2nn(-c3ccccc3)c(C)c12,0,0,-,0,0
CC(C)C(NC(=O)c1ccc(C(C)(C)C)cc1)C(=O)NCc1ccccn1 (centres undefined),0,-,?,0,-
CN(C)S(=O)(=O)c1ccc(Cl)c(NC(=O)CN2CCc3ccccc3C2)c1,0,0,?,-64,0
O=C(CCN1C(=O)c2ccccc2Sc2ncccc21)Nc1ccc(F)cc1F,0,0,-,0,0
COc1cccc(C2c3c(oc4cc(C)cc(C)c4c3=O)C(=O)N2CCc2ccc(OC)c(OC)c2)c1 (centres undefined),0,0,-,0,0
COc1cc2nc(/C=C/c3cc(OC)c(OC)c(OC)c3)sc2cc1SC,0,?,10µM,0,?
CCS(=O)(=O)c1ccc2oc(SCC(=O)NCCc3ccccc3)nc2c1,0,?,0,0,13µM
CC#CCOC(=O)c1c(C)nc2sc3c(c2c1N)CC[C@@H](O)C3,0,3.5µM,-,-,?
O=C(C1CCC(Cn2c(=S)[nH]c3ccccc3c2=O)CC1)N1CCOCC1 (centres undefined),0,-,0,0,-
C[C@H](CO)N1C[C@H](C)[C@H](CN(C)S(=O)(=O)c2cccs2)Oc2ccc(NC(=O)Nc3ccc4c(c3)OCO4)cc2CC1=O,0,?,0,-69,0
O=C(Nc1ccc(S(=O)(=O)N2CCCCC2c2cccnc2)cc1)c1ccc(Br)cc1 (centres undefined),?,0,-,-98,?
Cc1ccccc1NC(=O)CCCSc1nc2ccccc2s1,0,0,0,0,0
O=C(Nc1ccc2snnc2c1)Nc1cccc2ccccc12,0,?,10µM,-88,?
COc1ccc(/C=N/OCC(=O)NC(c2ccccc2)c2ccccc2)cc1OC,7.1µM,?,4µM,-66,?
CC(NC(=O)c1cccnc1)c1nnc2n1CCN(Cc1ccc(-c3ccccc3Cl)o1)CC2 (centres undefined),0,0,-,-,0
CC(C)(C)c1ccc(C(=O)Nc2ccc(CN3CCS(=O)(=O)CC3)cc2)cc1,?,0,5.6µM,-80,0

# Compound activity: PubChem, National Center for Advancing Translational Sciences (NCATS)
